# Screens deposited in PubChem BioAssay by National Center for Advancing Translational Sciences (NCATS).
# CCT chaperon mod – modulators of cytosolic chaperonin (CCT/TRiC) activity | purified chaperonin ATPase assay, HTRF ADP detection, 30 min | activity change, % (no concentration beside the values), hits read low | 0.3% of 360,000 active; in the data active = activity change below about -30%
#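 ATPase activity: ADP formed was measured by HTRF Transcreener (665/615 nm ratio) after 30 min at 37 deg C with 10 uM ATP. Compounds screened at one 76 uM concentration against 40 or 20 nM TRiC in Tris pH 7.4/KCl/MgCl2/DTT buffer.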
# MmCpn inh – M. maripaludis TRiC chaperonin inhibition; purified Mm-Cpn ATPase, ADP Transcreener TR-FRET; AID 504842; Potency, µM (series often up to 76.9 µM), for inactives: at the highest dose activity, negative = inhibition, hits mostly inhibitors; 0.031% of 330,000 active; note: potency is the fitted concentration of half-maximal effect; nearly all actives have a fitted effect of over 80% in size
#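 TR-FRET (320 nm excitation; 590 and 665 nm emission) reports ADP made from 10 uM ATP by 25 nM enzyme; compounds were preincubated 10 min, reaction run 30 min, both at 37°C.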
# VDR inhibitor – blocks the human vitamin D receptor. AID 504847. VDR-SRC2-3 peptide fluorescence polarization, 2 h. Potency, µM, for inactives: max response, negative = inhibition, usual class: inhibitors. P11473. 0.93% of 400,000 active; note: potency is the fitted concentration of half-maximal effect
# Target sequence (P11473 whole entry, looked up): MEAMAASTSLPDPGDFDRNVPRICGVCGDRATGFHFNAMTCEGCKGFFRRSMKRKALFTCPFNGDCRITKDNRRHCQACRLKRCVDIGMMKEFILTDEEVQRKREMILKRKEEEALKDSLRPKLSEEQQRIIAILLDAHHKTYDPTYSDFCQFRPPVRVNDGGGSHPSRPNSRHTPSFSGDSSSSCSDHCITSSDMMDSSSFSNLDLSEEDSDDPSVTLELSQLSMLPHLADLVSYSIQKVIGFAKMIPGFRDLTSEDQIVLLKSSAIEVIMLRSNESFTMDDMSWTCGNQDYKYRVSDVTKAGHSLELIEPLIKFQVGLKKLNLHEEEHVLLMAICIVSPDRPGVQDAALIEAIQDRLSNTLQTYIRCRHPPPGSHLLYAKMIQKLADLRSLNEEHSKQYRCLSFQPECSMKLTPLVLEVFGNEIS
#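 Two reagent solutions held at 4 deg C in the dark were dispensed, compounds pinned at 23 nl, and the mixture incubated 2 h at room temperature. Read-out: fluorescence polarization of VDR–SRC2-3 peptide binding.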
# Sfp inh – blocks B. subtilis Sfp PPTase activity; Potency, µM, for inactives: largest response in the series, negative = inhibition, hits mostly inhibitors; AID 1490; 3.5% of 310,000 active; Biochemical Sfp PPTase activity, qHTS; Q9F4F7;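 note: the enzyme is Sfp with the accession as filed and its product quenches rhodamine fluorescence; potency is the fitted concentration of half-maximal effect; 0% = enzyme reaction without inhibitor and -100% = no enzyme wells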
#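 Fluorescence-quenching assay with 15 nM Sfp, 5 uM rhodamine-CoA and 12.5 uM BHQ-2-labelled ybbR peptide in pH 7.6 Hepes/MgCl2 buffer. Enzyme was pre-incubated with compound for 15 min at room temperature. Rate was taken from the 30-min fluorescence change (525/598 nm).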
# G9a inh – blocks human histone lysine methyltransferase G9a; 8.8% of 350,000 active; Q96KQ7; G9a H3K9 monomethylation, AlphaScreen, 2 h; Potency, µM (series often up to 102 µM), for the others: top-dose activity, negative = inhibition, most hits filed as inhibitors; note: potency is the fitted concentration of half-maximal effect; nearly all actives have a fitted effect of over 75% in size
# Target sequence (Q96KQ7 913-1193 limits assumed): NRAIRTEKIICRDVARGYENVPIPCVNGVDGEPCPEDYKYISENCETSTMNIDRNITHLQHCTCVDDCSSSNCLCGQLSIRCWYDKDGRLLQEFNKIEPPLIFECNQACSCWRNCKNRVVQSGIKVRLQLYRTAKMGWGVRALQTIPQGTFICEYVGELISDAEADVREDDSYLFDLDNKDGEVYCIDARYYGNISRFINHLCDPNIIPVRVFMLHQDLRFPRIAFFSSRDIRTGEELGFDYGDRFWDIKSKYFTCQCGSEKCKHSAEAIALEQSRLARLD
#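 Methyltransferase reactions run at room temperature for 2 h (20 nM enzyme, 500 nM biotin-H3K9 peptide, 20 uM SAM) after a 15 min compound preincubation; product detected by AlphaScreen beads and anti-H3K9me1 antibody.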
# PLK1 PBD block – PLK1 (human) polo-box domain binding inhibition; Plk1 PBD binding of FITC phosphopeptide, fluorescence polarization; P53350; Potency, µM, without a hit: max response, negative = inhibition, most hits filed as inhibitors; 2.8% of 360,000 active; note: potency is the fitted concentration of half-maximal effect; series mostly up to about 57 µM; nearly all actives have a fitted effect of over 65% in size
# * = called active by the depositor; ? = inconclusive; nt = no result shown; [ ] = another dose, or the depositor's remark. Sampled rows, rich in hits. Any-hit rate of the full collection: about 10%. Unless noted, calls come from the whole dose curve; as a rule, active = well fitted curve in the direction sought with a large enough effect; inconclusive = small, poorly fitted or top-dose-only effect, or another doubt; inactive = no such curve, though single readings can be large; an effect the other way counts as inactive or inconclusive. Unless noted, % is set by controls: 0 for no effect and ±100 for the full control effect.
SMILES,CCT chaperon mod,MmCpn inh,VDR inhibitor,Sfp inh,G9a inh,PLK1 PBD block
O=C1NC(=O)C2(CCc3ccccc32)N1 (stereo unspecified),1.8,0.8%,-9.6%,-3.1%,-5.2%[0.501 µM],1.6%
COC(=O)C1=C(C)NC2=C(C(=O)c3ccccc32)C1c1cccc(OC)c1 (stereo unspecified),0.3,0.6%,-5.0%,11.1%,50.1µM*,-5.1%
N#Cc1c2ccc(O)cc2n2ccccc12,-25.9,-12.6%,-7.2%,-4.8%,3.98µM*,?
S=c1[nH]nc(-c2cc(-c3ccco3)[nH]n2)n1-c1ccccc1,-0.6,-18.5%,-3.7%,89.1µM*,-20.1%[0.501 µM],-17.2%
Cc1cnc(CNc2ncncc2-c2ccc(N(C)C)cc2)cn1,nt,nt,?,79.4µM*,-46.0%[0.501 µM],nt
COCCNc1ncnc2ccc(-c3ccccc3C)cc12,nt,nt,?,79.4µM*,6.3%[0.501 µM],nt
CC(=O)c1ccc(NC(=O)CN2C(=O)/C(=C/C(C)=C/c3ccccc3)SC2=S)cc1,-16.0,-1.9%,-3.5%,1.9%,-2.7%[59 µM],-21.3%
CC1CCc2c(sc3nc(SCC(=O)NCc4ccco4)nc(N)c23)C1 (stereo unspecified),-0.1,-0.5%,-1.7%,-9.5%,?,-24.8%
CCCCNC(=O)C1CCC(Cn2c(=O)c3sccc3n(CC(=O)Nc3ccccc3)c2=O)CC1 (stereo unspecified),nt,nt,4.4%,nt,15.2%[59 µM],nt
CCOC(=O)c1scc(-c2ccccc2)c1S(=O)(=O)N1CCN(c2ccc(Cl)cc2)CC1,nt,nt,7.3%,nt,12.6µM*,nt
N#C/C(=C\c1ccc(C#N)cc1)C(=O)c1ccccc1,-1.5,-4.2%,79.4µM*,50.1µM*,-48.2%[2.33 µM],4.74µM*
CCOc1ccccc1CN1CCNC(=O)C1CC(=O)NCCCn1cccn1 (stereo unspecified),-4.2,-1.7%,7.4%,4.0%,79.4µM*,-4.6%
CCC(=O)c1c(OCc2ccccc2)ccc2c(C)cc(=O)oc12,nt,0.2%,nt,-6.2%,-4.7%,nt
Cc1ccsc1/C=C/c1ccc2ccccc2n1,4.8,4.2%,-0.2%,-20.7%,5.3%[59 µM],25.4%
CCCC(=O)N(Cc1cc(=O)[nH]c2ccccc12)c1ccc(C)cc1,-4.3,-18.6%,?,-8.7%,25.1µM*,0.0%
CC(=O)OCC(NC(=O)C(CCCCNC(=O)OCc1ccccc1)NC(=O)OC(C)(C)C)C1OC(n2ccc(=O)[nH]c2=O)C(OC(C)=O)C1OC(C)=O (stereo unspecified),nt,nt,4.9%,9.0%,nt,nt
OCC(O)/C=N/Nc1nc(N2CCCCC2)nc(N2CCCCC2)n1 (stereo unspecified),-0.8,0.9%,7.4%,13.3%,56.2µM*,-10.3%
Cc1ccc2[nH]c(=O)c(CN(Cc3nnnn3Cc3ccccc3)C3CCCC3)cc2c1,-1.9,-14.8%,-4.9%,-25.0%,8.91µM*,-9.3%
COC(=O)c1cc(NC(=O)c2ccccc2)c(=O)oc1C/C=N\OCc1ccc(Cl)cc1Cl,-1.8,-10.9%,6.0%,-9.1%,39.8µM*,19.7%
Clc1ccc2c(c1)-c1nnc(Br)n1-c1ccccc1S2,-1.7,-5.8%,-4.4%,-5.2%,10µM*,-16.4%
O=C(Nc1ccccc1Cl)Nc1ccccc1Cl,-8.2,3.8%,7.7%,25.9%,nt,-2.1%
COc1ccc(OC)c(NC(=O)Cc2csc(NC(=O)Nc3ccccc3OC)n2)c1,-1.2,-3.8%,-13.1%,nt,44.7µM*,-11.0%
O=C(CCCn1c2ccccc2c(=O)c2ccccc21)Nc1ccc(F)cc1Cl,nt,nt,-10.1%,nt,4.2%[59 µM],nt
CC(=O)Nc1nonc1-c1nnc(SCc2ccccc2C)n1C,nt,nt,-17.3%,nt,-2.1%[59 µM],nt
COc1ccc(C(=O)NC(C)C2CC3CCC2C3)cc1 (stereo unspecified),0.1,-1.7%,11.5%,4.9%,24.0%,-11.5%
SMILES,CCT chaperon mod,MmCpn inh,VDR inhibitor,Sfp inh,G9a inh,PLK1 PBD block
Cc1cc(C)c2c(-n3cccc3)c(C(=O)NCc3cccc(F)c3)sc2n1,nt,nt,7.7%,nt,-13.3%[59 µM],nt
O=C(Nc1ccc2c(c1)OCO2)C1CC(=O)N(c2ccc3c(c2)OCCO3)C1 (stereo unspecified),-4.9,1.0%,-9.7%,12.1%,-6.6%,-2.3%
CCN(CC)C(=O)C1=C(C)Nc2nc3ccccc3n2C1c1ccc(Cl)cc1 (stereo unspecified),nt,nt,-15.3%,nt,5.9%[59 µM],nt
CCCC(C)c1nnc(NC(=O)C(=O)OCC)s1 (stereo unspecified),1.2,-1.1%,?,20µM*,?,10.6µM*
Cc1ccc(S(=O)(=O)c2nc(S(=O)(=O)CCO)sc2N2CCOCC2)cc1,-2.3,3.2%,-18.3%,6.9%,nt,29.9µM*
COC(=O)c1[nH]c2ccccc2c1NC(=O)c1ccccc1F,1.5,0.8%,3.7%,20.6%,4.9%,-15.7%
O=C(CSc1ccc(-c2ccco2)nn1)Nc1ccc(F)cc1F,-1.0,-3.9%,?,50.1µM*,?,-29.9%
N#CC(C#N)=C1C=C2C=C(N3CCCCCC3)CCC2CC1 (stereo unspecified),0.1,-3.3%,-17.8%,2.0%,-15.4%[59 µM],-67.3%
CS(=O)(=O)Nc1ccccc1C(=O)Nc1cc2c(cc1C(=O)O)OCCCO2,0.3,-5.3%,-0.9%,-0.7%,8.91µM*,-7.7%
O=C(c1ccco1)N1N=C(c2cccs2)CC1c1ccco1 (stereo unspecified),0.0,-1.2%,2.0%,7.4%,nt,-12.2%
O=C(O)c1cn(-c2ccc(N3CCCC3)c(F)c2)c2c(F)c(F)c(F)cc2c1=O,-1.0,-25.4%,20.6%,0.9%,44.7µM*,?
CCOc1ccc(NC(=O)CN2CCN(CC(=O)Nc3ccc(C(=O)OC)cc3)CC2)cc1,1.0,3.7%,-2.6%,1.1%,31.6µM*,-5.9%
COc1ccc2[nH]cc(CCNc3ncncc3-c3cccc(NS(C)(=O)=O)c3)c2c1,nt,nt,-8.6%,?,-34.5%[0.501 µM],nt
CC1CCCCN1CCCNC(=O)c1ccc(N2CCCC2=O)cc1 (stereo unspecified),0.5,-0.3%,5.1%,12.8%,8.3%,0.7%
CCCc1cc(=O)[nH]c(SCC(=O)N2CCN(S(=O)(=O)c3ccc(Cl)cc3)CC2)n1,2.3,-9.7%,5.6%,-2.5%,-0.2%[59 µM],-1.5%
COc1ccc2c(c1)CCC1[C@@H]2CCC2(C)[C@@H](NCCCCCCN3C(=O)C=CC3=O)CC[C@@H]12 (stereo partly specified),nt,nt,0.0%,-26.2%,nt,nt
CCOc1ccc(C(=O)c2cn(CC(=O)Nc3ccc(F)c(F)c3)c3cc4c(cc3c2=O)OCCO4)cc1,nt,nt,4.6%,nt,8.3%[59 µM],nt
O=C(c1ccco1)N1CCC(c2nc(-c3ccc(F)cc3)no2)CC1,-34.8*,3.7%,12.3%,-4.3%,1.2%,1.2%
COc1ccc2ccccc2c1CNC(=O)CC1C(=O)NCCN1CC(C)C (stereo unspecified),-1.0,2.3%,4.8%,7.8%,44.7µM*,-8.9%
Cc1ccc(S(=O)(=O)c2nc(N3CCOCC3)sc2Cl)cc1,-2.0,-3.4%,18.1%,50.1µM*,6.31µM*,-21.1%
Cc1ccc(C(C)C)c(OCC(=O)Nc2ccc(N3CCOCC3)cc2N2CCOCC2)c1,1.3,-0.9%,-12.6%,nt,25.1µM*,-7.5%
CN1CCN(C(=O)C2CCCN(S(=O)(=O)c3ccc(F)cc3)C2)CC1 (stereo unspecified),0.0,0.2%,-9.6%,?,14.1µM*,-19.6%
N#Cc1ccc(-c2ccco2)nc1SCc1ccccc1,-1.5,-6.1%,0.1%,-8.6%,28.2µM*,-3.9%
Cc1ccc(-c2cc3ncc(C(=O)c4cc([N+](=O)[O-])ccc4O)cn3n2)cc1,nt,nt,-22.1%,nt,-1.0%[59 µM],nt
CCOC(=O)c1c(NC(=O)c2ccc(Br)cc2)sc2c1CCCC2,nt,nt,-13.1%,nt,10µM*,nt
COc1ccc(CCNC(=O)c2cc3c(=O)oc4ccc(C)cc4c3s2)cc1OC,nt,nt,-0.2%,nt,6.4%[59 µM],nt
